Source: PubChem BioAssay
LGR2 inh – Drosophila LGR2 receptor signaling inhibition | HEK293 LGR2, CRE-luciferase, bursicon-stimulated, 4 h | inhibition, % at 9.99 µM | 380,000 compounds, 0.35% hits | AID 720647;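 active = drop in luminescence signal, shown as inhibition above about 50% in the replicate tests, limit read from the data, passing the limit was not always enough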;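 note: agonist challenge used bursicon conditioned medium at about half maximal strength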
EWS-Fli block – EWS/Fli transcriptional activity inhibition; A673 NR0B1-luciferase reporter, viability-normalised; inhibition, % at 12.6 µM; 350,000 compounds, 0.67% hits; AID 651661;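 active = mean inhibition of at least 50% after viability correction, with every replicate also passing that limit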;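 note: firefly luciferase signal divided by Alamar Blue viability fluorescence both relative to DMSO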
LMP1 NFkB inh – inhibitors of Epstein-Barr LMP1-induced NF-kappaB reporter. 350,000 compounds, 0.69% hits. LMP1-induced NF-kappaB luciferase reporter cells, luminescence. inhibition, % at 12.5 µM. AID 504558; in the data active = inhibition above about 41%;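 note: 0% = neutral control wells and 100% = reference inhibitor control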
TRPM1 prom inh – inhibitors of MITF-driven TRPM1 promoter in melanoma cells | SK-MEL-5 TRPM1 promoter luciferase, 24 h | inhibition, % at 12.5 µM | 330,000 compounds, 0.83% hits | AID 488899;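 active = mean inhibition across replicates of 60% or more, whatever share of single replicates reaches that level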
PGC1a acetyl inh – modulators of PGC1a acetylation; U2OS PGC1a acetylation, AlphaScreen anti-acetyl-lysine; with virally co-expressed GCN5 acetyltransferase; inhibition, % at 15.6 µM; 350,000 compounds, 0.17% hits; AID 651687;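 active = every replicate shows inhibition of at least 40%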;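 note: 0% = neutral control wells and 100% = positive control wells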
PAX8 reporter – inhibitors of PAX8 transcriptional activity in RMG-I cells. RMG-I TPO-luciferase reporter, SteadyGlo, 24 h. inhibition, % at 12.6 µM. 360,000 compounds, 1.2% hits. AID 652154;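 active = mean replicate inhibition at least 60% with every replicate also reaching 60%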;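 note: luciferase light reporting Pax8 driven TPO promoter activity; plate controls were median of neutral control wells for no effect and mitoxantrone controls for full effect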
An asterisk follows results filed as active. Rows were chosen to be rich in hits. Some 2.2% of all compounds tested hit in one or more screens of this group.

Results for CCCN1CCC(=NNc2ccc(S(=O)(=O)N(CC)CC)cc2[N+](=O)[O-])CC1 ?
LGR2 inh: -8; EWS-Fli block: 61*; LMP1 NFkB inh: -12; TRPM1 prom inh: 20; PGC1a acetyl inh: -2; PAX8 reporter: 35

How did C[C@H](CO)N1C[C@H](C)[C@@H](CN(C)CC2CCCCC2)Oc2c(NC(=O)c3cnccn3)cccc2C1=O do in these assays?
LGR2 inh: 6; EWS-Fli block: -8; PGC1a acetyl inh: -2; PAX8 reporter: -24

What do the screens show for `Oc1c(CN2CCN(c3ccccn3)CC2)cc(Cl)c2cccnc12`?
LMP1 NFkB inh: 40; TRPM1 prom inh: 84*; PGC1a acetyl inh: 14

Results for COc1cccc(S(=O)(=O)Nc2ccc3c(c2)[C@H]2C[C@H](CC(=O)NCc4ccccc4F)O[C@H](CO)[C@H]2O3)c1 ?
LGR2 inh: -4; EWS-Fli block: -11; PGC1a acetyl inh: -14; PAX8 reporter: 97*

What do the screens show for `C[C@H]1CN([C@@H](C)CO)S(=O)(=O)c2ccc(C#CC3(O)CCCC3)cc2O[C@@H]1CN(C)C(=O)Nc1ccccc1`?
LGR2 inh: 8; EWS-Fli block: 17; PGC1a acetyl inh: -6

What do the screens show for `Cc1ccc(C(=O)NNC(=O)c2ccc(-n3cncn3)c([N+](=O)[O-])c2)cc1`?
LGR2 inh: 17; EWS-Fli block: -9; LMP1 NFkB inh: 9; TRPM1 prom inh: 0; PAX8 reporter: 6

How did CCC(=NCCc1c(C)[nH]c2ccccc12)C1=C(O)CC(c2ccccc2)CC1=O (centres undefined) do in these assays?
LGR2 inh: 6; EWS-Fli block: 49; LMP1 NFkB inh: 9; TRPM1 prom inh: 17; PGC1a acetyl inh: -27; PAX8 reporter: 49

How did CC1=C/C(=C(/c2ccc(O)c(C)c2)c2ccccc2S(=O)(=O)O)C=CC1=O do in these assays?
LGR2 inh: 13; EWS-Fli block: 2; LMP1 NFkB inh: 0; TRPM1 prom inh: 4; PGC1a acetyl inh: 14; PAX8 reporter: 23

Results for Cc1ccc(S(=O)(=O)N2CCN(C(=O)COC(=O)COc3ccc(Cl)cc3)CC2)c(C)c1 ?
EWS-Fli block: 17; LMP1 NFkB inh: 58*; TRPM1 prom inh: -9; PGC1a acetyl inh: 8; PAX8 reporter: -8

Results for Cc1cc(C)c2sc(N(CCCN(C)C)C(=O)c3ccc(S(=O)(=O)N4CCc5ccccc5C4)cc3)nc2c1 ?
LMP1 NFkB inh: -109; TRPM1 prom inh: 89*; PGC1a acetyl inh: 12

How did CCNC(=O)[C@H]1[C@H](CO)[C@H]2Cn3c(ccc(C4=CCCC4)c3=O)[C@@H]1N2Cc1ccccc1 do in these assays?
LGR2 inh: 3; EWS-Fli block: 0; PGC1a acetyl inh: -3; PAX8 reporter: 4

Results for O=C(C[C@H]1CC[C@H]2[C@@H](COC[C@@H](O)CN2C(=O)C2CCOCC2)O1)NCc1ccncc1 ?
LGR2 inh: 6; EWS-Fli block: 1; PGC1a acetyl inh: 6; PAX8 reporter: -8

What do the screens show for `C[C@H]1CN([C@@H](C)CO)C(=O)c2cc(/C=C/c3ccccc3)cnc2O[C@@H]1CN(C)C(=O)C1CC1`?
LGR2 inh: -2; EWS-Fli block: -12; PGC1a acetyl inh: -2

Results for COc1cccc(C(=O)N2C[C@H]3[C@@H](c4ccccc42)[C@H](CO)N3Cc2ccccc2F)c1 ?
LGR2 inh: 7; EWS-Fli block: 2; PGC1a acetyl inh: -18; PAX8 reporter: 19

What do the screens show for `C[n+]1ccc(/C=C/c2c[nH]c3ccc(F)cc23)cc1`?
LGR2 inh: 17; EWS-Fli block: 28; LMP1 NFkB inh: 11; TRPM1 prom inh: 19; PGC1a acetyl inh: 3; PAX8 reporter: 70*

What do the screens show for `CCOC(=O)N1CCN(C(=O)CCCn2c(=S)[nH]c3ccccc3c2=O)CC1`?
LMP1 NFkB inh: 9; TRPM1 prom inh: 2; PGC1a acetyl inh: -12; PAX8 reporter: 8

Results for CC(C)(C)C(=O)Nc1ccc(NC(=O)c2ccco2)nc1 ?
LGR2 inh: 98*; EWS-Fli block: 88*; LMP1 NFkB inh: 81*; TRPM1 prom inh: 92*; PGC1a acetyl inh: 8; PAX8 reporter: 109*

Results for COc1cc(C(=O)NC2CCN(C)CC2)ccc1Nc1ncc2c(n1)N(C1CCCC1)CCC(=O)N2C(C)C ?
LMP1 NFkB inh: -21; TRPM1 prom inh: 74*
